From PubChem BioAssay (EPA / NIEHS)
Results filed as inconclusive are left out. The source made the active and inactive calls. The calls were made as follows, unless noted: active = hit-call score of the fitted dose curve at least 0.9, where 1 is the maximum; inactive = score below 0.9.

Tests used:
[1] = target: Oxysterols receptor LXR-beta (Homo sapiens) (UniProt P55055); assay: ATG_LXRb_TRANS: Attagene TRANS-FACTORIAL HepG2 Assay for human Liver X Receptor beta (LXRb) (AID 2282981; active = hit-call score of the fitted dose curve at least 0.9, where 1 is the maximum); settings: HepG2 Attagene TRANS GAL4-LXRb reporter, mRNA
Oxysterols receptor LXR-beta (Homo sapiens), sequence (P55055 whole entry, looked up, the tested form may be a part): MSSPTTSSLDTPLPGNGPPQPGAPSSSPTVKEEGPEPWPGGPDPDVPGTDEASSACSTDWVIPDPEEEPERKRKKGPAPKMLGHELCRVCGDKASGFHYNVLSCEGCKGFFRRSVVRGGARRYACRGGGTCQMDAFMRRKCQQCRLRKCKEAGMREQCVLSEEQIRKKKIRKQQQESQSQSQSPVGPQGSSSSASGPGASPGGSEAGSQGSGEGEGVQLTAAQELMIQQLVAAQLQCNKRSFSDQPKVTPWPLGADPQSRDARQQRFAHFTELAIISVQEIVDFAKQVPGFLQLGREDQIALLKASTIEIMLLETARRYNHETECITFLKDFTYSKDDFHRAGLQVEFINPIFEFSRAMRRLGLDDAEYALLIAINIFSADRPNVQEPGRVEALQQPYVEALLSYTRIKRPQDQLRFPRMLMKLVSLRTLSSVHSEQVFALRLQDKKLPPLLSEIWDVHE
Summary of the method: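 After 24 h of chemical treatment, transfected HepG2 cells yield total RNA; reporter cDNA is PCR-amplified, FAM-labelled, HpaI-cut and run on capillary electrophoresis. Signal reflects chimeric LXRb-Gal4 activity on GAL4-UAS reporters.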

[2] = target: Hepatocyte nuclear factor 4-alpha (Homo sapiens) (UniProt P41235); assay: ATG_HNF4a_TRANS: Attagene TRANS-FACTORIAL HepG2 Assay for human Hepatocyte Nuclear Factor 4 alpha (HNF4a) (AID 2282982; active = hit-call score of the fitted dose curve at least 0.9, where 1 is the maximum); settings: HepG2 HNF4a transactivation reporter, mRNA readout
Hepatocyte nuclear factor 4-alpha (Homo sapiens), sequence (P41235 whole entry, looked up): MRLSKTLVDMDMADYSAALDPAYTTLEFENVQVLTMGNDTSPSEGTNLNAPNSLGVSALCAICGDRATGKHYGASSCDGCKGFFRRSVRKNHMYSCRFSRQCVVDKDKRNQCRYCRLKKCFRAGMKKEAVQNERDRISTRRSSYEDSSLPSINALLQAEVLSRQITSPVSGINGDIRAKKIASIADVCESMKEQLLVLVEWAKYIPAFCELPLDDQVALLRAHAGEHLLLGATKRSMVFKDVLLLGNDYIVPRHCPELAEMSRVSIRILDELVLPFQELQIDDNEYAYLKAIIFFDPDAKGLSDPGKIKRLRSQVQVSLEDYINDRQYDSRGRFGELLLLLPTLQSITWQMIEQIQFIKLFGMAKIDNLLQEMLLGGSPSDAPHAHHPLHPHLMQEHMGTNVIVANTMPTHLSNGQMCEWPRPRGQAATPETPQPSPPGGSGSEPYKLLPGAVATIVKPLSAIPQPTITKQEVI
Summary of the method: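 Multiplexed reporter assay: transfected HepG2, 24 h exposure, total RNA → oligo(dT) RT → PCR → 6-FAM extension → HpaI digest → CE fluorescence. DMSO = negative control.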

[3] = ATG_M_06_TRANS: Attagene TRANS-FACTORIAL HepG2 Assay for M06 Transcription Factor (Internal Marker) (AID 2282983; active = hit-call score of the fitted dose curve at least 0.9, where 1 is the maximum); settings: HepG2 Attagene TRANS M06 internal marker reporter
Summary of the method: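 Read-out: fluorescent reporter cDNA fragments resolved by capillary electrophoresis after RT-PCR and HpaI cut. Source cells were HepG2 carrying transfected multi-reporter GAL4 constructs, dosed 24 h. Increase over DMSO control analysed.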

[4] = target: Nuclear receptor subfamily 4 group A member 2 (Homo sapiens) (UniProt P43354); assay: ATG_NURR1_TRANS: Attagene TRANS-FACTORIAL HepG2 Assay for human Nuclear Receptor Related Protein 1 (NURR1) (AID 2282985; active = hit-call score of the fitted dose curve at least 0.9, where 1 is the maximum); settings: HepG2 Attagene TRANS reporter, mRNA readout
Nuclear receptor subfamily 4 group A member 2 (Homo sapiens), sequence (P43354 whole entry, looked up, the tested form may be a part): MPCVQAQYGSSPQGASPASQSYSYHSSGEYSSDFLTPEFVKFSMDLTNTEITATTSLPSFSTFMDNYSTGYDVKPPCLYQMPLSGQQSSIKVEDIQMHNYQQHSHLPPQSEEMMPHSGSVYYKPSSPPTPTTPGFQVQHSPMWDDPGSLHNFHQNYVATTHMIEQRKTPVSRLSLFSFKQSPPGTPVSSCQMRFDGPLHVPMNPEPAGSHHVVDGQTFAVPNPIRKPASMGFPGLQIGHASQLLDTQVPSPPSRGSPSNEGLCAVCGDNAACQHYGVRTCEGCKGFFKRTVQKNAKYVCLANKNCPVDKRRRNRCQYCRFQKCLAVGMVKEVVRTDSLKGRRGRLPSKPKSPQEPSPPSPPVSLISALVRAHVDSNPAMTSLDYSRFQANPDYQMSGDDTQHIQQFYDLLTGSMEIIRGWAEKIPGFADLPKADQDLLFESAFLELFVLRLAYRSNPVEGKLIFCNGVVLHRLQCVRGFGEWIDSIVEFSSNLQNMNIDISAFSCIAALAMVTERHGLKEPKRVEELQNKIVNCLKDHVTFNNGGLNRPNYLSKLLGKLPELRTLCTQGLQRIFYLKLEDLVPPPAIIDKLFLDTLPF
Summary of the method: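 Measures transcriptional activation by an exogenous NR-Gal4 chimera in transfected HepG2 liver cells. After 24 h, reporter RNA is reverse-transcribed, amplified and resolved by capillary electrophoresis; DMSO defines baseline.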

[5] = target: Transcriptional activator Myb (Homo sapiens) (UniProt P10242); assay: ATG_Myb_CIS: Attagene CIS-FACTORIAL HepG2 Assay for human Myeloblastosis (Myb) Proto-Oncogene Transcription Factor (AID 2282986); settings: HepG2 Attagene CIS-FACTORIAL Myb reporter transcription; actives raise or lower the signal
Transcriptional activator Myb (Homo sapiens), sequence (P10242 whole entry, looked up): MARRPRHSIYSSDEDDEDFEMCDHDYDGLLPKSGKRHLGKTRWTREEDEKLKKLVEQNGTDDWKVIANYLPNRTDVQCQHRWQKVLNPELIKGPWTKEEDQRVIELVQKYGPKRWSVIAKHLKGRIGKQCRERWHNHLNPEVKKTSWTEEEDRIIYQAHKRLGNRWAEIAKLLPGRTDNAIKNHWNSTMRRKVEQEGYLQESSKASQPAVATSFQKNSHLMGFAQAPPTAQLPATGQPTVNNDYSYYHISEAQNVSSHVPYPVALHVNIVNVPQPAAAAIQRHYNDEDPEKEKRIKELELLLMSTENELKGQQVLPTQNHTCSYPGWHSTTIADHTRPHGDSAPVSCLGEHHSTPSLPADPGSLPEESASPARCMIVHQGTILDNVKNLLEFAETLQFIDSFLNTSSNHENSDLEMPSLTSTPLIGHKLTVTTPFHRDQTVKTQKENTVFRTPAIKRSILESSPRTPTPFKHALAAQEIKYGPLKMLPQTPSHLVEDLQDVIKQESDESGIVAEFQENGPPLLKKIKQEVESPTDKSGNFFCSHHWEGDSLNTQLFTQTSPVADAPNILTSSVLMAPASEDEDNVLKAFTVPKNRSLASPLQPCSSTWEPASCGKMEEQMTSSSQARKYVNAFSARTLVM
Summary of the method: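 Reporter transcript levels, quantified by fluorescent RT-PCR and capillary electrophoresis, serve as the read-out. Transfected HepG2 cells carrying cis-promoter reporter units are dosed for 24 hours, and curves are fitted bidirectionally against DMSO controls.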

[6] = target: Nuclear respiratory factor 1 (Homo sapiens) (UniProt Q16656); assay: ATG_NRF1_CIS: Attagene CIS-FACTORIAL HepG2 Assay for human Nuclear Respiratory Factor 1 (NRF1) Orphan Gene (AID 2282987); settings: HepG2 NRF1 cis-element reporter, Attagene multiplex; actives raise or lower the signal
Nuclear respiratory factor 1 (Homo sapiens), sequence (Q16656 whole entry, looked up): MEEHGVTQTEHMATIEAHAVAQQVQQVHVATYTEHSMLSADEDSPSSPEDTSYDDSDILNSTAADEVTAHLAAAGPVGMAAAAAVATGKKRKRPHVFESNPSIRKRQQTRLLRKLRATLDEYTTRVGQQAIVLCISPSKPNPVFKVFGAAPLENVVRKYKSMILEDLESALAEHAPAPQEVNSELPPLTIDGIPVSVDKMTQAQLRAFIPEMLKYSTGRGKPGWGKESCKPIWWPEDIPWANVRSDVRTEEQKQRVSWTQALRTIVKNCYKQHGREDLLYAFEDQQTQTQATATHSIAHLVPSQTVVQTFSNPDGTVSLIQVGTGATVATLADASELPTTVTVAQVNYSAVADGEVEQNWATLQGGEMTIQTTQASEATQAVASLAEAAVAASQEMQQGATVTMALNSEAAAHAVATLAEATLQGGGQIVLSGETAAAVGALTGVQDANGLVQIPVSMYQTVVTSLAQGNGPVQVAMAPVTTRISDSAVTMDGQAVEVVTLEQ
Summary of the method: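 Multiplexed cis-reporter assay, HepG2 cells, 24 h treatment. Total RNA → oligo(dT) RT → PCR with reporter-specific primers → 6-FAM primer extension → HpaI cut → CE. Bidirectional fit vs DMSO.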

[7] = ATG_NFI_CIS: Attagene CIS-FACTORIAL HepG2 Assay for human Nuclear Factor I (NFI) (AID 2282989); settings: HepG2 cis-regulatory reporter, NFI response element transcription; actives raise or lower the signal
Summary of the method: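 Transfected HepG2 liver cells, exposed 24 h, supplied total RNA for oligo(dT) reverse transcription and reporter-specific PCR. Labelled, HpaI-cut fragments were sized by capillary electrophoresis; DMSO set the baseline for bidirectional fitting.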

[8] = target: Oxysterols receptor LXR-alpha (Homo sapiens) (UniProt Q13133); assay: ATG_LXRa_TRANS: Attagene TRANS-FACTORIAL HepG2 Assay for human Liver X Receptor alpha (LXRa) (AID 2282980; active = hit-call score of the fitted dose curve at least 0.9, where 1 is the maximum); settings: HepG2 Attagene TRANS reporter, LXRa transactivation
Oxysterols receptor LXR-alpha (Homo sapiens), sequence (Q13133 whole entry, looked up, the tested form may be a part): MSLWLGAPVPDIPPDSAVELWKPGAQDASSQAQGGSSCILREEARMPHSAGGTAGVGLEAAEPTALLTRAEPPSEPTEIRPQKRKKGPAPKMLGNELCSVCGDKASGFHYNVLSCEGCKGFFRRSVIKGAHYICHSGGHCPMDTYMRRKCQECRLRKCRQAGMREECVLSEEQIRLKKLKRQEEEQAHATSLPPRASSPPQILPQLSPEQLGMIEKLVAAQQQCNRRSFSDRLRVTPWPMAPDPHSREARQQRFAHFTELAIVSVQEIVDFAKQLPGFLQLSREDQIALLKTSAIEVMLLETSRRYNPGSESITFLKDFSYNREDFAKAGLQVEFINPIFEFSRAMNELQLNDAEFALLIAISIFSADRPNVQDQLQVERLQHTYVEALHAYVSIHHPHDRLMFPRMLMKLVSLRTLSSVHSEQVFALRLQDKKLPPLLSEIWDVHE
Summary of the method: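 Read-out: reporter transcript levels by RT-PCR plus capillary electrophoresis, fluorescence intensity. Transiently transfected HepG2, exogenous NR-GAL4 chimera, GAL4-UAS reporters; 24 h compound exposure. Activity = increase over DMSO negative control.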

[9] = ATG_M_32_TRANS: Attagene TRANS-FACTORIAL HepG2 Assay for M32 Transcription Factor (Internal Marker) (AID 2282984; active = hit-call score of the fitted dose curve at least 0.9, where 1 is the maximum); settings: HepG2 Attagene TRANS M32 internal marker reporter
Summary of the method: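 Cell-based TRANS-format assay in HepG2: exogenous chimeric GAL4 reporter units transiently expressed, compounds applied 24 h. Reporter mRNA detected by RT-PCR plus capillary electrophoresis; this readout is an internal background marker.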

Measured: AC50

O=C1NC2NC(=O)NC2N1 (stereo not given)
not listed: [8] | [9]
inactive: all other assays above

COCCOC(=O)c1ccccc1C(=O)OCCOC
not listed: [4] | [8] | [9]
inactive: all other assays above

Cc1[nH]c(=O)c(C#N)cc1-c1ccncc1
inactive: [1] | [3] | [5] | [6] | [7]

OCC(O)c1ccccc1 (stereo not given)
inactive: [8] | [4] | [5] | [6] | [7]

CC(C)NCC(O)COc1ccc(CC(N)=O)cc1 (stereo not given)
not listed: [4] | [8]
inactive: all other assays above

O=C1OC(=O)c2c(Br)c(Br)c(Br)c(Br)c21
not listed: [2] | [8]
inactive: all other assays above

CC=CC=CCOC(=O)C(C)C
not listed: [2] | [3] | [8]
inactive: all other assays above

CS(=O)(=O)c1ccc(C2=C(c3ccccc3)C(=O)OC2)cc1
not listed: [3] | [4] | [8]
inactive: all other assays above

COC(C)(C)CCCC(C)CC=O (stereo not given)
not listed: [2] | [3] | [8]
inactive: all other assays above

C[C@H](CCC(=O)NCC(=O)O)[C@H]1CC[C@H]2[C@@H]3[C@H](O)C[C@@H]4C[C@H](O)CC[C@]4(C)[C@H]3C[C@H](O)[C@]12C
not listed: [3] | [8] | [9]
inactive: all other assays above

CN(C)c1ccncc1
inactive: [8] | [5] | [6] | [7]

C=CC(=O)OCCC#N
not listed: [8] | [9]
inactive: all other assays above

CCCCCCCCCC(C)C=O (stereo not given)
inactive: [8] | [9] | [5] | [6] | [7]

CCC1CCCCC1
inactive: [8] | [5] | [6] | [7]

C=C(C)C(=O)OCCOCCOCCOC(=O)C(=C)C
inactive: [8] | [9] | [5] | [6] | [7]

COC(=O)c1ccc(C)cc1C1=NC(C)(C(C)C)C(=O)N1 (stereo not given) (tested in a mixture with another compound)
inactive: [8] | [4] | [5] | [6] | [7]

C=C(C)C1CC=C(C)C(=O)C1 (stereo not given)
inactive: [1] | [2] | [3] | [6] | [7]

CC(=O)c1ccccn1
not listed: [2] | [8] | [9]
inactive: all other assays above

CCOc1ccccc1O
not listed: [8]
inactive: all other assays above

CCCCCCCCCCCC(=O)OCC(O)CO (stereo not given)
active: [4] 132 µM
not listed: [2] | [8]
inactive: all other assays above

CCC(C)S (stereo not given)
inactive: [1] | [9] | [5] | [6] | [7]

CC(O)C1CCCCC1 (stereo not given)
not listed: [2] | [4] | [8]
inactive: all other assays above

CN(C)C(=O)Nc1ccc(Oc2ccc(Cl)cc2)cc1
not listed: [2] | [5] | [8]
inactive: all other assays above

O=c1c(O)c(-c2ccc(O)cc2)oc2cc(O)cc(O)c12
not listed: [8]
inactive: all other assays above

Brc1ccc(Br)c(Br)c1
inactive: [9] | [5] | [6] | [7]

CCCCC(CC)(CO)CO
inactive: [5] | [6] | [7]

CCCCOCC
inactive: [4] | [5] | [6] | [7]

COc1ccc(CCO)cc1
inactive: [9] | [5] | [6] | [7]

C=C[Si]1(C)O[Si](C)(C=C)O[Si](C)(C=C)O[Si](C)(C=C)O1 (stereo not given)
inactive: [5] | [6]

c1ccc2cc(Nc3ccc(Nc4ccc5ccccc5c4)cc3)ccc2c1
inactive: [3] | [4] | [5] | [6] | [7]

C=CC(=C)CCCC(C)(C)OC(C)=O
inactive: [3] | [5] | [6] | [7]

CCCC(=O)OC(C)(C)Cc1ccccc1
inactive: [9] | [4] | [5] | [6] | [7]

CCC(=O)O[C@@H]1C[C@H]2CC[C@]1(C)C2(C)C
inactive: [9] | [6] | [7]

CC(C)c1ccccc1O
inactive: [3] | [5] | [6] | [7]

Cc1cccc(Nc2ccccc2)c1
inactive: [3] | [4] | [6] | [7]
active: [5] 170 µM

c1ccc(Oc2ccccc2)cc1
inactive: [9] | [4] | [5] | [6] | [7]

CS(=O)(=O)OCCCCOS(C)(=O)=O
inactive: [3] | [9] | [5] | [6] | [7]

c1ccc(CN(Cc2ccccc2)Cc2ccccc2)cc1
inactive: [3] | [4] | [6] | [7]

CC(C)CCCCCCc1ccc(OCCOCCO)cc1
inactive: [3] | [5] | [6] | [7]

CCCCCCCC/C=C\CCCCCCCC(=O)OCC
inactive: [4] | [5] | [6] | [7]

CCCC(=O)OCCc1ccccc1
inactive: [3] | [4] | [5] | [6] | [7]

BrCc1cccc(Oc2ccccc2)c1
inactive: [3] | [9] | [6]

CC(C)OCCO
inactive: [3] | [4] | [5] | [6] | [7]

O=[N+]([O-])c1cccc(Cl)c1
inactive: [3] | [5] | [6] | [7]

CCCCSCCCC
inactive: [3] | [9] | [5] | [6]

CCCCCCCC(=O)OCC(O)CO (stereo not given)
inactive: [4] | [5] | [6] | [7]

OCCCCC(O)CO (stereo not given)
inactive: [3] | [5] | [6] | [7]

CCCSc1ccc2nc(NC(=O)OC)[nH]c2c1
inactive: [3] | [9] | [5] | [6] | [7]

CN1CCOCC1
inactive: [9] | [5] | [6] | [7]

CCCCCC(C)=O
inactive: [3] | [9] | [5] | [6] | [7]

O=Cc1ccccc1S(=O)(=O)O
inactive: [3] | [4] | [5] | [6] | [7]

CC(=O)NCCO
inactive: [9] | [5] | [6] | [7]

CCCCCCCCCC(=O)OC
inactive: [5] | [6] | [7]

C=CCN(CC=C)CC=C
inactive: [3] | [5] | [6] | [7]

CC1CC(O)CC(C)(C)C1 (stereo not given)
inactive: [9] | [5] | [6] | [7]

Cc1ccc(-c2ccccc2)cc1
inactive: [3] | [4] | [5] | [6] | [7]

COCCc1ccc(OCC(O)CNC(C)C)cc1 (stereo not given)
inactive: [9] | [5] | [6] | [7]

COc1ccc(N=Nc2cc(C)c(N=Nc3ccc(S(=O)(=O)O)cc3)cc2OC)cc1
active: [6] 71.8 µM | [7] 149 µM
inactive: [9] | [5]

COc1ccc(N)c([N+](=O)[O-])c1
inactive: [3] | [4] | [5] | [6] | [7]

CCCCC1(COC(=O)CCC(=O)O)C(=O)N(c2ccccc2)N(c2ccccc2)C1=O
inactive: [3] | [4] | [5] | [6] | [7]

COc1cccc(OC)c1O
inactive: [3] | [4] | [5] | [6] | [7]

CC(C)(C)c1ccc(C(=O)O)cc1
inactive: [5] | [6] | [7]

CC(C)CCOC(=O)c1ccccc1
inactive: [9] | [5] | [6] | [7]
